Rows were chosen to be rich in hits. Some 3% of all compounds tested hit in one or more screens of this group.
Nrf2 ARE act – activates Nrf2 signaling. Potency, µM (series often up to 46.1 µM), actives largely listed as activators. AREc32 ARE-luciferase reporter (MCF7-derived line), luminescence, 24 h. actives 0.31% (n = 410,000); also: nearly all actives have a fitted effect of over 65% in size
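Nrf2 activation is followed as ARE-luciferase induction in the AREc32 line after one day of compound treatment; luminescence is read with Steady-Glo.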
DRD3 agonist – D3 dopamine receptor (human) agonism | P35462 | D3R DiscoveRx beta-arrestin cells, luminescence, 90 min | max activation, % | actives 0.58% (n = 410,000); in the data active = max activation above about 30%
Target sequence (P35462 whole entry, looked up): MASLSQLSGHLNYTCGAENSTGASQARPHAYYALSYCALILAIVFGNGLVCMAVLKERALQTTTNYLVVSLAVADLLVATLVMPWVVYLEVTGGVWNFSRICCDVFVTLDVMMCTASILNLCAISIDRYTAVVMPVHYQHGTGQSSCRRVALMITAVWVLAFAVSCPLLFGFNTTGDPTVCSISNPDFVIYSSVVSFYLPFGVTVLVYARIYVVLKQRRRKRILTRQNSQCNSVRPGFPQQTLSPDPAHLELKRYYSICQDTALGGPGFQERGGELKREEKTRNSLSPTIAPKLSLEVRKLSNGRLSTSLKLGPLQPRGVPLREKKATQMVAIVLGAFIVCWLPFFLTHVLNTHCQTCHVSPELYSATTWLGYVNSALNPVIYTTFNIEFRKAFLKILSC
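Agonist-mode cell screen: cells plated at 1500/well and incubated overnight at 37 °C, then exposed to library compounds for 90 min at 37 °C. Detection reagent was added for 30–60 min at room temperature, and luminescence was read.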
D3 antag – blocks the human D3 dopamine receptor | actives 2.5% (n = 360,000) | AID 652054 | max response, negative = inhibition, % | P35462 | D3R cells, DiscoveRx beta-arrestin luminescence, antagonist mode; stronger effect = lower value; in the data active = max response below about -50%; inconclusive = no clear call, values can overlap the other calls
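Cells plated overnight at 1500 cells/well, then exposed to library compounds with dopamine controls for 90 minutes at 37 degrees C. DiscoveRx reagent added for 30–60 minutes at room temperature; luminescence read, quantitative HTS format.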
GRP78 ERSR act – ER stress response induction in glioma. U87-MG GRP78 promoter luciferase reporter, 16 h. Potency, µM, actives largely listed as activators. actives 0.02% (n = 420,000); also: series mostly up to about 76 µM; nearly all actives have a fitted effect of over 35% in size
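Stably transfected U87-MG human glioma cells carrying a GRP78-based luminescent sensor were seeded at 1000 cells/well, pin-dosed with compounds and incubated 16 h. Luciferase reagent was then added, and end-point luminescence was read after 10 min at room temperature.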
Hits are given with their value; n = inactive; u = inconclusive; x = no result shown; ! = not confirmed by another sample; [ ] = dose if it differs, or a comment. Unless noted, calls follow the shape of the dose curve; as a rule, active = well fitted curve in the direction sought with a large enough effect; inconclusive = small, poorly fitted or top-dose-only effect, or another doubt; inactive = no such curve, though single readings can be large; an effect the other way counts as inactive or inconclusive.

SMILES | Nrf2 ARE act | DRD3 agonist | D3 antag | GRP78 ERSR act
Cc1cc(/C=C2\C=Cc3ccccc32)cc(C)c1[N+](=O)[O-] | x | x | x | n
O=C(C[n+]1cccc2cc(Cl)ccc21)c1ccc2c(c1)CCCC2 | x | x | x | n
CC1=CC(C)(C)N=C(Nc2ccc(C)cc2)S1 | n | n | -74.0 | n
O=C(N/N=C/C(Br)=C/c1ccccc1)c1ccc([N+](=O)[O-])cc1 | 8.91µM | n | n | n
CC1(c2nnc(-c3ccccc3)o2)CC(c2ccc(Cl)cc2)=NO1 (centres undefined) | n | 43 | n | n
C[C@H]1COC(=O)[C@@H](Cc2ccc(F)cc2)C/C=C\C[C@@H](CC(=O)NCCO)C(=O)N1 | n | n | n | n
O=S(=O)(c1ccc(Br)s1)N1CCN(c2ccccn2)CC1 | n | n | u | n
COc1ccc(C(=O)NN=C2CCCC2)cc1OC | n | n | n | n
COc1cccc(CN2CCC3(CCC(CNC(=O)c4ccccc4)O3)CC2)c1 (centres undefined) | x | x | x | n
O=C(c1ccccc1F)N1CCN(Cc2ccccc2F)CC1 | n | n | -57 | n
O=C1CC(C(=O)N2CCOc3ccc(CN4CCC(Oc5cccnc5)CC4)cc3C2)c2ccccc21 (centres undefined) | x | x | x | n
CCOc1cc(C(=O)NCc2ccncc2)cc(OCC)c1OCC | n | n | -100 | n
CCCn1nnnc1NCc1ccc(SC)cc1 | n | n | n | n
COc1ccccc1NC(=S)NC1CCCCC1 | n | n | n | n
CCOC(=O)C1=C(Cn2cnc3ccccc32)NC(=O)NC1c1cc(C)ccc1C (centres undefined) | n | 34.1 | n | n
CCOc1ccc(CN2C(=O)c3ccccc3C2C(=O)NC(C)CC)cc1OC (centres undefined) | n | n | -63.1 | n
CC1CC(N(C(=O)c2ccco2)c2ccccc2)c2ccccc2N1 (centres undefined) | n | n | -58.0 | n
OC(CNCC1COc2ccccc2O1)COc1ccccc1F (centres undefined) | n | n | -78 | n
CCN1CCN(CCC(=O)Nc2cc(C)ccc2C)CC1 | n | n | n | n
CC(C)Oc1cccc(C(=O)NC(=S)Nc2ccc(Cl)c(C(=O)O)c2)c1 | n | n | -87.6 | n
Cc1cc2c(cc1C)N(CC(=O)N1CCCC1)C(=O)CC(c1ccccc1)=N2 | n | n | -75 | n
CCc1ccc(NC(=O)NCC2CCN(Cc3cccc(Cl)c3)CC2)cc1 | n | n | -52 | n
Nc1ccc(Cc2ccc(C=O)cc2)cc1 | x | x | x | n
N#C/C(=C\C1=C(N2CCOCC2)C(=C/c2cccc([N+](=O)[O-])c2)/CC1)C(=O)Nc1ccccc1F | n[9.22 µM] | n | u | n
COc1ccc([N+](=O)[O-])cc1C1NN=C(c2ccccc2O)S1 (centres undefined) | 4.47µM | n | n | n
SMILES | Nrf2 ARE act | DRD3 agonist | D3 antag | GRP78 ERSR act
O=C(Cc1ccccc1Cl)Nc1cc(S(=O)(=O)N2CCOCC2)ccc1N1CCOCC1 | n | n | n | n
Clc1ccc(-c2csc(NNC3=NCCCCC3)n2)cc1 | n | n | -78.4 | u
COc1cc(/C=N/NC(=O)COc2ccc(Cl)cc2)ccc1OS(=O)(=O)c1ccc(C)cc1 | n | n | -50.2 | n
CC(=O)N1CCN(c2ccc(NC(=O)c3ccc(Cl)cc3)cc2)CC1 | n | n | n | n
COc1ccc(OCC#CCNC(C)(C)C)cc1 | n | n | -69 | n
O=C(NN=Cc1ccc(O)cc1)C(=O)NN=Cc1ccc(O)cc1 | n | n | n | n
CC(/C=N/NC(=O)c1cc(C(C)(C)C)[nH]n1)=C\c1ccccc1 | n | n | -54 | n
Cc1cc(=O)n(CCCc2ccccc2)[nH]1 | n | n | -67 | n
CCOC(=O)C1=C(CN2CCC(C)CC2)NC(=O)NC1c1ccc(Cl)cc1 (centres undefined) | n | n | -86 | n
O=C(CCC(=O)Nc1cccc(Cl)c1)N/N=C/c1cc([N+](=O)[O-])ccc1O | n | n | -62 | n
CCCCCOC(=O)c1ccc(OC(=O)c2cncc(Br)c2)cc1 | n | n | -74 | n
Cc1c(C(=O)Nc2cccc(C#N)c2)sc2nc3n(c(=O)c12)CCCCC3 | n | n | x | n
C[C@@H]1CN([C@H](C)CO)C(=O)Cc2cc(NS(=O)(=O)c3ccc(Cl)cc3)ccc2O[C@H]1CN(C)Cc1ccc(C(F)(F)F)cc1 | n | 36.6 | n | n
OC(COc1ccccc1F)CN1CCC(Cc2ccccc2)CC1 (centres undefined) | n | n | -81.4 | n
COc1cc(C2C=C(C34CC5CC(CC(C5)C3)C4)NC(=S)N2)cc(OC)c1OC (centres undefined) | n | n | -82 | n
COc1ccc(Br)cc1CN1CCN(C(=O)c2ccco2)CC1 | n | n | -61.4 | n
Cc1cc(OCCOCCN2CCCC2)ccc1C(C)C | n | n | -58 | n
O=C(c1ccccc1)N1CCN(Cc2ccc3c(c2)OCO3)CC1 | n | n | -78 | n
CN(C)c1ccc(/C=C2\C(=O)/C(=C\c3ccc(N(C)C)cc3)c3ccccc32)cc1 | x | x | x | n
CC(=O)Nc1cccc(-c2cc(N3CCN(CCO)CC3)n3nccc3n2)c1 | n[9.22 µM] | 37 | n | n
CN=c1scc(-c2cccs2)n1/N=C/c1ccccc1O | n | n | n | n
Cc1ccc2nc(-c3ccc(C)c(NC(=O)COc4ccc(Cl)cc4)c3)oc2c1 | x | x | x | n
OC(CNCC1COc2ccccc2O1)COc1ccc(Cl)cc1 (centres undefined) | n | n | -80 | n
Cc1cc(C)c(OCCCCN(C)C)c(Br)c1 | n | n | n | n
Cc1[nH]c2c(Cl)cccc2c(=O)c1CN1CCCC1 | n | n | -65.3 | n
SMILES | Nrf2 ARE act | DRD3 agonist | D3 antag | GRP78 ERSR act
Cc1ncc2c(c1CNC(=O)c1cncs1)CCN(C(=O)c1ccc(C(F)(F)F)cc1)C2 | x | x | x | n
COc1ccc(NC(=O)NCCN2CCc3ccccc3C2)cc1 | n | n | -83.1 | n
COc1ccc(-c2cc(N)n(S(=O)(=O)c3c(F)c(F)c(F)c(F)c3F)n2)cc1OC | u | n | -56 | n
Cc1ccccc1C1(CC(=O)N2CCOCC2)CC(=O)N(Cc2cccnc2)C1=O (centres undefined) | x | x | x | n
Cc1c(C(=O)N2CCN(c3ccccn3)CC2)oc2c(F)cccc12 | n | 60 | n | n
CC1CCN(CCOc2ccccc2-c2ccccc2)CC1 | n | n | u | n
CN(CC(=O)Nc1cccc(F)c1)C(=O)/C=C/c1cc(Br)ccc1OC(F)F | n | n | -54 | n

Source: PubChem (National Center for Advancing Translational Sciences (NCATS))
